# HT1080 IDH1KD tx: toxicity to HT-1080 IDH1 knockdown cells (counter line) | Potency, µM (highest dose often 46.1 µM), for the others: top-dose activity, negative = toxicity, actives largely listed as cytotoxic | actives 2% (n = 360,000) | HT-1080 IDH1 knockdown viability, ATP luminescence, 48 h;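 note: 0% = DMSO wells and -100% = cell-free medium wells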
#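 CellTiter-Glo luminescence after 48 h compound exposure at 37 degrees C of IDH1-knockdown HT-1080 cells in 5% FBS RPMI. %Activity scaled between DMSO wells and cell-free media wells, with curves fitted and assigned curve classes.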
# HepG2 viability: kills HepG2 cells in TGF-b inhibitor counter-screen; HepG2 CAGA-GFP viability, ATP luminescence, 18 h; Potency, µM (highest dose often 46.1 µM), for inactives: top-dose activity change, negative = cytotoxicity, hits mostly cytotoxic; actives 0.76% (n = 410,000); AID 588856
#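 CellTiter-Glo luminescence gave cytotoxicity after 18 hours at 37 degrees C. The cells were HepG2 CAGA-GFP in 1% FBS DMEM, stimulated with 500 pg/mL TGF-beta after compound addition. %Activity was normalised to no-cell wells (complete cell-killing) and DMSO (no toxicity), and curves were fitted and classified.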
# TDP1 cell noCPT: qHTS for Inhibitors of human tyrosyl-DNA phosphodiesterase 1 (TDP1): qHTS in cells in absence of CPT; Potency, µM (doses to about 46.2 µM), for the others: at the top dose activity change, negative = growth inhibition, usual class: inhibitors; DT40 Tdp1-/- hTDP1 cells, no CPT, ATP luminescence, 48 h; AID 686978, 2013; actives 15% (n = 420,000); note: % is set by controls: 0 for no effect and ±100 for the full control effect; nearly all actives have a fitted effect of over 55% in size
#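 Stably hTDP1-transfected Tdp1-null chicken DT40 cells were treated with library compounds minus camptothecin and grown for at least 48 hr at 37 °C, after which cellular ATP was quantified by luminescence.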
# DT40 TDP1 CPT: growth inhibition of DT40 Tdp1-/-;hTDP1 cells with camptothecin (screen for TDP1 inhibitors); Potency, µM (series often up to 46.2 µM), for the others: at the highest dose activity change, negative = growth inhibition, usual class: inhibitors; chicken DT40 Tdp1-/-;hTDP1 cells + 20 nM CPT, ATP luminescence, 48 h; actives 12% (n = 420,000); note: % is set by controls: 0 for no effect and ±100 for the full control effect; nearly all actives have a fitted effect of over 55% in size
#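 Chicken DT40 Tdp1-/- cells stably complemented with human TDP1 were seeded at 400 cells/well in medium containing 20 nM camptothecin, exposed to pin-transferred compounds, and grown at 37 °C for at least 48 hr. Viability was read as ATP luminescence.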
# HT1080NT lethal: kills 2HG-producing HT-1080-NT fibrosarcoma cells; Potency, µM (titrated, usually from 46.1 µM), without a hit: at the highest dose activity, negative = less viability, actives largely listed as cytotoxic; actives 1.6% (n = 360,000); HT-1080-NT fibrosarcoma viability, CellTiter-Glo ATP luminescence, 48 h;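 note: NT is the 2HG producing partner of a matched IDH1 knockdown line; 0% = DMSO-treated cells and -100% = media-only wells without cells; nearly all actives have a fitted effect of over 55% in size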
#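 A 48-hour cytotoxicity screen used HT-1080-NT cells plated 2 hours before compound delivery. ATP-based CellTiter-Glo luminescence measured viability, normalized to DMSO and no-cell controls.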
# TGFb inhibitor: inhibitors of TGF-b signaling; HepG2 CAGA-GFP TGF-b/SMAD3 reporter, GFP fluorescence, 18 h; TGF-beta stimulated, 500 pg/mL final; Potency, µM (series often up to 46.1 µM), for inactives: top-dose activity, negative = inhibition, hits mostly inhibitors; actives 1.2% (n = 410,000); note: % is set by controls: 0 for no effect and ±100 for the full control effect; nearly all actives have a fitted effect of over 65% in size
#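 Smad-responsive CAGA-GFP expression was quantified in HEPG2 cells exposed to compounds and 500 pg/mL final TGF-beta for 18 h at 37 degrees C; unstimulated wells defined full inhibition.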
# * hit, by the source's call; ? = inconclusive; / = no result shown. Only some compounds are listed: those with a hit (about 17% of all), similar ones and a draw of the others. Calls come from the whole dose curve; as a rule, active = well fitted curve in the direction sought with a large enough effect; inconclusive = small, poorly fitted or top-dose-only effect, or another doubt; inactive = no such curve, though single readings can be large; an effect the other way counts as inactive or inconclusive. Potency is the fitted concentration of half-maximal effect.
SMILES,HT1080 IDH1KD tx,HepG2 viability,TDP1 cell noCPT,DT40 TDP1 CPT,HT1080NT lethal,TGFb inhibitor
CN(C)c1ccc(/C=C/c2nccc3ccccc23)cc1,/,-52%,?,?,/,72%
CSCCC(c1nnnn1C1CCCCC1)N1CCN(C/C=C/c2ccccc2)CC1 (configuration not stated),?,-8%,21µM*,?,?,?
CCCN(CCC)CCNC(=O)c1cc2c(=O)n(C)c3ccccc3c2n1C,-15%,-32%,18µM*,?,-13%,2%
Cc1cc(C)c2nc(N3CCC(C(=O)NCCCN4CC(C)CC(C)C4)CC3)sc2c1 (configuration not stated),/,10%,23µM*,?,/,-3%
COc1cccc(/C=N/NC(=O)CNC(=O)/C=C\c2ccccc2)c1O,22%,-17%,2.1µM*,?,-3%,?
O=S(=O)(O)c1cc(I)c(O)c2ncccc12,/,/,21µM*,21µM*,/,/
O=C(CCCCC(=O)NN=Cc1ccccc1O)NN=Cc1ccccc1O,6.5µM*,-2%,5.8µM*,5.8µM*,?,0%
Cc1ccc(NC(=O)C2CCCN(c3cnccn3)C2)cc1Cl (configuration not stated),/,-30%,23µM*,?,/,-15%
OCCC1CN(Cc2nc3ccccc3s2)CCN1CCc1ccccc1 (configuration not stated),-10%,-15%,26µM*,?,-4%,-12%
CCOc1ccc(-c2cccc(NC(=O)COc3ccc(Cl)cc3)c2)nn1,0%,-11%,?,?,-14%,-8%
O=C(O)c1ccc(N2C(=O)CC(N3CCN(c4cccc(C(F)(F)F)c4)CC3)C2=O)cc1 (configuration not stated),9%,-1%,-9%,-4%,22%,8%
O=C(CC1(O)C(=O)N(Cc2ccccc2)c2ccccc21)c1ccc2c(c1)OCO2 (configuration not stated),-12%,-34%,?,?,0%,-9%
CCCCn1c(SCC(=O)Nc2ccc3c(c2)OCCO3)nnc1C(CC)N(C)C (configuration not stated),10%,-29%,-22%,-7%,10%,-5%
CCCn1c(=N)n(CC(=O)c2ccco2)c2ccccc21,-15%,-9%,-19%,-24%,8%,1%
Fc1ccc2cnc(-c3ccccc3)c(-c3ccc(C(F)(F)F)cc3)c2c1,-26%,-33%,18µM*,?,-12%,-2%
COC(=O)c1ccc(S(=O)(=O)c2ccc([N+](=O)[O-])cc2)cc1,1%,-9%,-28%,?,13%,-29%
CC(C)C(=O)Nc1nc2c(ncn2[C@H]2CC(O)[C@@H](CO)O2)c(=O)[nH]1 (some centres not stated),/,-10%,13µM*,11µM*,/,-8%
O=C(c1ccc(Cl)cc1)n1nc(-c2ccco2)nc1NCc1cccs1,/,-37%,-10%,-1%,/,-3%
C(=C\c1ccccc1)/CN1CCN(C(c2ccccc2)c2nnnn2C2CCCCC2)CC1 (configuration not stated),7%,-1%,13µM*,?,21%,-6%
O=C(c1ccc(S(=O)(=O)NCC2CCCO2)cc1)N1CCN(c2cccc(Cl)c2)CC1 (configuration not stated),0%,-21%,15µM*,15µM*,0%,-19%
NC1=NC(c2cccc(Cl)c2)n2c(nc3ccccc32)N1 (configuration not stated),/,-4%,-21%,3%,/,3%
C[C@@H]1CN([C@@H](C)CO)C(=O)CCCn2nncc2CO[C@@H]1CN(C)C(=O)Nc1cccc(C(F)(F)F)c1,15%,2%,-29%,-5%,14%,6%
COc1cccc(Nc2ncc3ncc(=O)n(CCc4ccccc4)c3n2)c1,/,/,-15%,-15%,/,/
COc1cc(Cl)c(NC2=CC(=O)C(=O)c3ccccc32)c(OC)c1,8.2µM*,3.5µM*,?,12µM*,9.2µM*,5µM*
CCCN1C=CC(=C2C(=O)c3ccccc3C2=O)C=C1,11µM*,7.1µM*,5.2µM*,8.2µM*,5.6µM*,5%
SMILES,HT1080 IDH1KD tx,HepG2 viability,TDP1 cell noCPT,DT40 TDP1 CPT,HT1080NT lethal,TGFb inhibitor
COc1ccccc1C1CCN(Cc2ccc3ccccc3c2)CC1,23µM*,-38%,?,?,?,?
COc1ccc(NC(=O)c2cc(C3CCCCN3C(=O)c3cc(OC)c(C)c(OC)c3)on2)c(C)c1 (configuration not stated),-22%,3%,?,?,-29%,-26%
CCOc1ccc(-n2cc(-c3ccccc3)c3c(NCCc4ccccc4)ncnc32)cc1,/,-35%,23µM*,?,/,-12%
Cn1cc(CC(=O)N2CCN(c3ccc(Cl)cc3)CC2)c2ccccc21,?,-16%,13µM*,?,-24%,11%
CCOc1ccc(S(=O)(=O)NCc2cccn2Cc2cccc(C)c2)cc1,/,-41%,?,?,/,?
CCOC(=O)c1cnc2c(OC)cccc2c1Nc1ccc2c(c1)OCCO2,12%,-15%,?,?,1%,-17%
Cc1cccc(NCC(=O)N/N=C/c2cccc(Br)c2)c1,0%,-26%,?,?,13%,-19%
Cc1c(N2C(=O)CSC2c2ccco2)c(=O)n(-c2ccccc2)n1C (configuration not stated),4%,-8%,4%,4%,9%,-6%
CCN(CCCNC(=O)CSc1cc(=O)n(CC)c2ccccc12)c1cccc(C)c1,/,-39%,21µM*,21µM*,/,?
COc1ccccc1N1CCN(CCCOc2ccc(F)cc2)CC1,-19%,-16%,?,?,-20%,15%
CCC(Sc1nncn2c1cc1oc(C)cc12)C(=O)Nc1ccc(F)cc1 (configuration not stated),/,-22%,?,?,/,/
COc1ccc(NC(=O)CSc2nc3nc(C)cc(C)c3c(=O)[nH]2)cc1OC,-11%,-3%,-8%,-20%,-16%,?
Cc1nc2scc(C)n2c(=O)c1S(=O)(=O)NCC1CCN(Cc2ccc(F)cc2)CC1,12%,-13%,14%,2%,5%,13%
Oc1ccccc1/C=N/NC(=S)NC1CC2CCC1C2 (configuration not stated),?,-55%,?,?,21µM*,?

# From PubChem
